Results as given in the supplement of paper PMC6555819.

Columns and labels:
Test in all cases: PBM binding z-score (relative to random genomic background probes); higher = stronger binding; sequences stand for … in GC…GCGATTGACAGCGTAGAATGAAGG
[1] = tested on: FXR:RXRa (NR concentration 270 nM, RXRa partner concentration 90 nM)
Outline: (§1)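 Antibodies against each partner of ligand-free nuclear receptor dimers (one per run) detected binding on custom Agilent 4×180K protein-binding microarrays after 1 h incubation. The double-stranded probes had 34-nt variable regions carrying direct-repeat seeds, single-nucleotide variants, half-site ablations and random human genomic background sequences. Binding z-scores, from regression-normalized fluorescence, use the random background probes as reference.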

[2] = tested on: LXRa:RXRa (NR concentration 270 nM, RXRa partner concentration 90 nM)
Outline: as §1

[3] = tested on: LXRa homodimer (NR concentration 270 nM)
Outline: as §1

[4] = tested on: LXRb:RXRa (NR concentration 270 nM, RXRa partner concentration 90 nM)
Outline: as §1

[5] = tested on: LXRb homodimer (NR concentration 270 nM)
Outline: as §1

[6] = tested on: PPARa:RXRa (NR concentration 270 nM, RXRa partner concentration 90 nM)
Outline: as §1

[7] = tested on: PPARg:RXRa (NR concentration 180 nM, RXRa partner concentration 90 nM)
Outline: as §1

[8] = tested on: PPARg:RXRa 270nM:90nM, anti-RXR (NR concentration 270 nM, RXRa partner concentration 90 nM)
Outline: as §1

[9] = tested on: PPARg:RXRa 30nM:10nM, anti-RXR (NR concentration 30 nM, RXRa partner concentration 10 nM)
Outline: as §1

[10] = tested on: PPARg:RXRa 90nM:30nM, anti-RXR (NR concentration 90 nM, RXRa partner concentration 30 nM)
Outline: as §1

Sequence	PBM binding z-score [1]	PBM binding z-score [2]	PBM binding z-score [3]	PBM binding z-score [4]	PBM binding z-score [5]	PBM binding z-score [6]	PBM binding z-score [7]	PBM binding z-score [8]	PBM binding z-score [9]	PBM binding z-score [10]
CGCACTAGGTCAAGGACAGTGAATCTCCGCACGC	3.09	2.28	0.266	1.46	0.1	4.26	6.58	5.97	3.25	5.37
CTCGAAAGGTCGTTTGAGGTGAGTATACGGATAA	6.16	4.77	0.74	3.96	1.09	4.99	2.46	3.47	1.38	2.14
ATCTCTAGGTCACCAAGTTCAGTGAATGCCGAAC	4.67	5.17	4.93	3.52	2.23	4.74	7.04	6.1	3.59	5.18
ATCGAAAGGACGTGAGGTGAGTATACAGAAAGGC	-0.29	-0.461	-0.29	-0.468	-0.162	-0.116	0.724	-0.318	0.185	-0.252
TCATATAGGTAATACAGGTGGAAGTCGGCATCTA	1.45	1.49	0.307	0.555	0.553	1.31	1.07	2.33	3.98	3.14
TGAATGAGGTTATAAGATCAGGGAGCGTTGCAAA	1.22	1.19	-0.626	0.707	-0.471	2.63	1.63	1.91	0.643	1.55
TAGCCTAGGTCAGGCGGGCCAGTATAGTGTCGGC	1.07	0.958	-0.477	0.401	-0.892	1.55	0.363	0.51	-0.814	-0.109
TCTAGCTGGCCAGAGGGTCACTCAAGAGGTACGG	1.2	0.792	-0.669	1.05	-0.983	1.89	0.596	1.85	1.77	1.44
CTCGAAAGGTCGTGCTCAGGTGCGTATACCAAAC	4.69	3.72	0.109	2.86	-0.0235	4.57	1.84	3.16	0.473	2.05
CTCGAAAGGTCTTGCTCAGGTGAGTATACCAAAC	0.669	0.369	-0.371	0.506	-0.158	0.978	-0.115	0.563	-0.064	0.608
ATCTCTAGATAAAAGTTCAGTGAATCCCGAGGAT	0.0145	0.704	1.41	0.746	0.367	1.59	1.74	3.39	1.72	3.2
CCTACTGGGCCATTCAGCGGTCATTGATCATATG	-0.0404	0.756	3.78	0.208	-0.516	0.727	0.533	0.538	-0.375	0.242
